We go through 1 compound from PubChem BioAssay AID2284090 (EPA ToxCast).

Active and inactive are the calls of the source. Rule for the calls: active = hit-call score of the fitted dose curve at least 0.9, where 1 is the maximum; inactive = score below 0.9.

Cytochrome P450 2C19 (Homo sapiens), sequence (P33261 whole entry, looked up): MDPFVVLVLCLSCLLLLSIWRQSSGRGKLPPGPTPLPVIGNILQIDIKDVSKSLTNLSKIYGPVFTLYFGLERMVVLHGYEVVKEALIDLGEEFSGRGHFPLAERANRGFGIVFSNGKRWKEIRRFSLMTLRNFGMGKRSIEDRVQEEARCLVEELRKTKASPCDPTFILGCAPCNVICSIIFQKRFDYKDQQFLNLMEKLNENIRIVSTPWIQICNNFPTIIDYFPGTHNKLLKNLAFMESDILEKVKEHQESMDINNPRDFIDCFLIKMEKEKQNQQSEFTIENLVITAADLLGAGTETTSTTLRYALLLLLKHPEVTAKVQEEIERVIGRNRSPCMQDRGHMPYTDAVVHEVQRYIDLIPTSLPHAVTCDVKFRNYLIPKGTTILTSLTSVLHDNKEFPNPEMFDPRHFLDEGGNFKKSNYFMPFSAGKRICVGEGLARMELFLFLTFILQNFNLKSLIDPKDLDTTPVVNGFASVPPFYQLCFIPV

For the assay, the target named is Cytochrome P450 2C19 (Homo sapiens) (UniProt P33261). Kind of assay: ERF_FR_ADME_hCYP2C19_Omeprazole: Eurofins (ERF) CYP450-related Enzyme Activity (ADME) Assay for CYP2C19, Omeprazole Substrate. Here is the method:
ERF_FR_ADME_hCYP2C19_Omeprazole is a biochemical, single-readout assay that uses extracted gene-proteins in a cell-free assay. Measurements were taken 0.16 hour after chemical dosing in a 96-well plate. See CYP2C19 inhibition (HLM, omeprazole substrate).ERF_FR_ADME_hCYP2C19_Omeprazole is an assay component calculated from the ERF_FR_ADME_hCYP2C19_Omeprazole assay. It is designed to measure enzyme activity using a type of enzyme reporter as detected by peak area response of 5-hydroxyomeprazole with HPLC-MS/MS technology.Data from the assay component ERF_FR_ADME_hCYP2C19_Omeprazole was analyzed at the assay endpoint, ERF_FR_ADME_hCYP2C19_Omeprazole, in the positive analysis fitting direction relative to acetonitrile as the negative control and baseline of activity. Using a type of enzyme reporter, loss-of-signal activity can be used to understand changes in enzymatic activity as they relate to gene CYP2C19. To generalize the intended target to other relatable targets, this assay endpoint is annotated to the cyp intended target family, where the subfamily is steroidogenesis-related.
Assay is performed using 0.5uM omeprazole, cells are pre-incubated for 5 minutes, and then 10 minutes incubation with NADPH at 37C. Test Sample Requirements: Minimum for 1) Screen: 100 ul of 10 mM stock -OR- 1 to 2 mg (pre-weighed). 2) Dose Response: 250 ul of 10 mM stock -OR- 1.5 to 2 mg (pre-weighed).
For the compound `O=C(/C=C/c1ccc(O)cc1)CC(=O)/C=C/c1ccc(O)cc1`, the AC50 – broadly, the concentration at which the activity in the assay is half-maximal – is 1.74 µM (active).
